From PubChem BioAssay
Menin-MLL TR inh: menin-MLL binding inhibition, Texas Red mutant peptide | O00255 | Menin + Texas Red MLL mutant peptide, fluorescence polarization | Potency, µM (series often up to 61.6 µM), for the others: at the top dose FP activity change, negative = inhibition, hits mostly inhibitors | 0.23% of 270,000 active; active = well fitted inhibition curve with a large enough effect in the polarisation, with a control signal flat, not every such curve was filed as active; inconclusive = small, poorly fitted or top-dose-only effect, or effect the other way, or a change in a side signal; inactive = no such curve, though single readings can be large or run the other way; the % refers to the polarisation; also: potency is read from the fitted curve at half-maximal effect; % of control where 0% means no effect
MLL CXXC-DNA inh: MLL CXXC-DNA interaction inhibition; MLL-CXXC / FITC-HOXA9 DNA fluorescence polarization; Potency, µM (doses to about 115 µM), inactives show top-dose activity change, negative = inhibition, actives largely listed as inhibitors; 0.037% of 290,000 active; AID 2662; active = well fitted inhibition curve with a large enough effect in the polarisation, with a control signal flat, not every such curve was filed as active; inconclusive = small, poorly fitted or top-dose-only effect, or effect the other way, or a change in a side signal; inactive = no such curve, though single readings can be large or run the other way; the % refers to the polarisation; also: potency is read from the fitted curve at half-maximal effect
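Steps: dispense CXXC domain solution (7 uM) → pin compounds or unlabeled HOX-A9 DNA control → 5 min ambient → add FLSN-HOX-A9 solution (50 nM) → spin → 30 min ambient → fluorescence polarization. Tris pH 7.5/NaCl/DTT/BSA buffer.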
PINK1 modulator: PINK1 expression modulation; 0.2% of 410,000 active; Potency, µM (titrated, usually from 76.6 µM), without a hit: at the top dose activation (PINK1 increase), usual class: activators; AID 624263; PINK1 immunofluorescence, high-content cytometry, 24 h; active = well fitted activation curve with a large enough effect; inconclusive = small, poorly fitted or top-dose-only effect; cell line not stated here; also: potency is read from the fitted curve at half-maximal effect; % of control where 0% means no effect; nearly all actives have a fitted effect of over 65% in size
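PINK1 protein level read as immunofluorescence by microplate cytometer in a fixed, stained stable cell line after 24 h exposure to five compound concentrations, with CCCP as control.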
Menin MLL FP FL: menin-MLL binding inhibition, fluorescein peptide. Fluorescence polarization, fluorescein-MLL peptide displacement from menin. FP activity change, % at 61.4 µM. 290,000 tested, under 10 active. AID 1766; active = well fitted curve in the direction sought with a large enough effect in the polarisation, not every such curve was filed as active; inconclusive = small, poorly fitted or top-dose-only effect, or effect the other way, or a change in a side signal; inactive = no such curve, though single readings can be large or run the other way; the % refers to the polarisation; also: % of control where 0% means no effect
Epigenetic derep: epigenetic control regulation, reporter derepression; 0.2% of 280,000 active; murine LDR cells, GFP reporter derepression, 30 h; Potency, µM (top dose mostly 53.9 µM), without a hit: at the top dose GFP activation, usual class: activators; active = well fitted activation curve with a large enough effect; inconclusive = small, poorly fitted or top-dose-only effect; also: potency is read from the fitted curve at half-maximal effect; % of control where 0% means no effect; nearly all actives have a fitted effect of over 60% in size
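GFP-positive cell count by laser-scanning cytometry (objects 20–120 um) after 30 h, 37 C compound exposure of murine LDR cells; reporter is CMV-GFP integrated at a silenced locus, inducible by HDAC or DNMT inhibitors.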
ClpP mod: qHTS Assay for Activators of ClpP. ATP-dependent Clp protease proteolytic subunit (Bacillus subtilis (strain 168)), P80244. purified B. subtilis ClpP, FRET peptide cleavage, 20 min. Potency, µM (titrated, usually from 57.5 µM), for the others: top-dose activity change, negative = active. 1.9% of 340,000 active; active = well fitted falling curve with a large enough effect; inconclusive = small, poorly fitted or top-dose-only effect; inactive = no such curve, though single readings can be large or run the other way; also: potency is read from the fitted curve at half-maximal effect; the source files actives as falling curves though it sought activators and does not explain the sign; nearly all actives have a fitted effect of over 65% in size
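ClpP 10 microg/mL final, pH 8 Tris/KCl buffer with BSA, glycerol, Tween-20; compound pinned in; FRET-FV substrate; RT 20 min; Ex320/Em430; ΔFRET vs ADEP 5.8 microM, DMSO, no enzyme.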
* = called active by the depositor; ? = inconclusive; nt = not tested or not shown; [ ] = dose if it differs, or a comment. Compounds with a hit are over-represented: about 1.9% of the library has one in this group of screens.

SMILES	Menin-MLL TR inh	MLL CXXC-DNA inh	PINK1 modulator	Menin MLL FP FL	Epigenetic derep	ClpP mod
CO[C@H]1[C@H](NC(=O)c2ccsc2)c2ccccc2C12CCN(Cc1cccc3ncccc13)CC2	nt	nt	1%	nt	nt	nt
Cc1cccc(Cc2c(C)nc3c(C(=O)N4CCN(Cc5ccc6c(c5)OCO6)CC4)cnn3c2C)c1	?	-3%	?	4	?	22µM*
CO/N=C\CC(=O)Nc1ccc(Cl)c(Cl)c1	25µM*	-9%	3%	0	1%	nt
COc1ccccc1-c1c(C)c(C)nc(N)c1C#N	-4%	-1%	0%	-3	-2%	22µM*
CCN1CCN(c2cc3c(nn2)Oc2ccccc2N3C)CC1	-7%	2%	0%	0	0%	28µM*
CCOc1cc(N(CC)CC)ccc1/C=C(/C#N)c1nc2ccccc2[nH]1	?	?	8%	?	7.9µM*	0%
CCN(CC)C(=O)c1cc(-c2ccccc2OC)on1	11%	-2%	4%	5	-1%	25µM*
Cc1ccc(C2NC(=O)c3ccccc3N2)c(C)c1 (stereo unspecified)	nt	nt	6%	nt	nt	28µM*
NC(=O)C1(Nc2ccc(C(=O)O)cc2)CCCC1	nt	nt	4%	nt	nt	11µM*
Cc1nc2cc(NC(=O)[C@@H]3C[C@@H](Sc4ccccn4)CN3C3CCCCCC3)ccc2s1	nt	nt	0%	nt	nt	nt
CCOc1ccc2nc3cc(NCc4ccc(OC)cc4)ccc3c(N)c2c1	11µM*	7%	0%	?	nt	-3%
O=c1[nH]c2cc3c(cc2cc1C(c1nnnn1CC1CCCO1)N1CCCC1)OCO3 (stereo unspecified)	2%	0%	2%[38.3 µM]	3	-1%	32µM*
Cc1nc(C(=O)Nc2ccc(Cl)cc2Cl)nn1-c1cc(OC(C)C)c(Cl)cc1Cl	nt	-2%	4%	-1	3%	28µM*
O=C(Cn1cncn1)N1CCOc2ccc(CN3CCN(c4ccccc4)CC3)cc2C1	nt	nt	0%	nt	nt	nt
COc1cc(C(=O)Oc2ccc3c(OC)c4ccoc4nc3c2OC)cc(OC)c1OC	-1%	nt	nt	-3	3%	nt
COc1ccc2c(c1)-c1nc(NC(=O)c3cc(Cl)ccc3OC)sc1CC2	nt	nt	1%	nt	-1%	-12%
CCc1cccc2c(C(=O)COC(=O)c3nccnc3N)c[nH]c12	nt	nt	0%	nt	nt	28µM*
c1coc(-c2ccnc3nc(-n4cccc4)nn23)c1	?	0%	-1%	4	7%	nt
CC1(C)Oc2cc3c(cc2O1)OC(C)(C)O3	18%[11.7 µM]	nt	nt	1[11.7 µM]	1%[10.1 µM]	nt
O=C(O)CC(=O)NC12CC3CC(CC(C3)C1)C2	2%	-5%	-2%	1	1%	1%
CCS(=O)(=O)Nc1cc(C(=O)N2CCC[C@H]2CO)c2c(c1)nc(-c1ccccc1)n2C	nt	nt	1%	nt	nt	nt
CC(=O)N1CCN(Cc2cc(=O)oc3ccccc23)CC1	nt	nt	-1%	nt	nt	-2%
CCc1ccccc1N(CC)C(=O)c1cc2c(s1)-c1ccccc1SC2	nt	nt	2%	nt	-3%	14µM*
O=C(CN1Cc2ccccc2OC(c2ccccc2F)C1)NC(c1ccccn1)C(F)(F)F (stereo unspecified)	nt	nt	1%	nt	nt	nt
Cc1nc2c(C(=O)N3CCN(C)CC3)cnn2c(C)c1Cc1ccc(Cl)cc1	-12%	-2%	?	0	-5%	25µM*
